Inconclusive results are not listed. Calls of active or inactive are those of the source. Unless noted, calls follow the shape of the dose curve; as a rule, active = well fitted curve in either direction with a large enough effect (not every such curve was filed as active); inconclusive = small, poorly fitted or top-dose-only effect, or another doubt; inactive = flat fitted curve, though single readings scatter.

Sequence of Glucocorticoid receptor (Homo sapiens) (P04150 whole entry, looked up): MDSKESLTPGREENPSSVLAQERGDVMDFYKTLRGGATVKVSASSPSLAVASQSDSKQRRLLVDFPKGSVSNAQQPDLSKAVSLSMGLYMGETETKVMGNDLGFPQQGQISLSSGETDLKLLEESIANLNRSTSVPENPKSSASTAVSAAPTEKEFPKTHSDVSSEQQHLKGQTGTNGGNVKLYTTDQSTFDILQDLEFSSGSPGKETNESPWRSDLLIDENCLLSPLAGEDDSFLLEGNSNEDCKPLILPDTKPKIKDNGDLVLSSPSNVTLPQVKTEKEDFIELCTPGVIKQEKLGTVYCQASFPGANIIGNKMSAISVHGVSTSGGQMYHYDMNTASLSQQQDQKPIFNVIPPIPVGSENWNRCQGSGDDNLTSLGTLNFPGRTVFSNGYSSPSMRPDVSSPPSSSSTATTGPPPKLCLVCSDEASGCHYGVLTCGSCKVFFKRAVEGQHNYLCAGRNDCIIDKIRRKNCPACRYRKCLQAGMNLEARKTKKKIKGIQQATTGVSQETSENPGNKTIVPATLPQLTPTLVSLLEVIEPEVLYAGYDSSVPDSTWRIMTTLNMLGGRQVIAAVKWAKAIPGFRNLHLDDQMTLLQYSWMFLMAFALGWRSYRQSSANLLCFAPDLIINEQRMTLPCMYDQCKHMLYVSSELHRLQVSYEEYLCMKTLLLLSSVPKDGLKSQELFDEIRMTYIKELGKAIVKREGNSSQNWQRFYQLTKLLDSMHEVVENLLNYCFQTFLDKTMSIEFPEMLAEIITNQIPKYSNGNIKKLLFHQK

Test system in one test: not listed separately
Nature of the test: Stat Signaling Pathway (AID 446).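 Also: ME-180 cervical cancer cells given 40 pM IL-6 alongside compound; SIE-controlled beta-lactamase reporter measured as 460/530 nm FRET emission ratio; % is scaled to controls: 0 for no effect and ±100 for the full control effect.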 The conditions noted are these: ME-180 (cervical carcinoma) SIE beta-lactamase reporter, IL-6 stimulated, 5 h; at 17.2 µM (top of the series) unless noted. An outline of the steps:
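Compound effects on IL-6-induced STAT reporter activity were measured in ME-180 cells. After overnight culture, cells were co-treated with 40 pM IL-6 for 5 hrs before beta-lactamase substrate loading at room temperature.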
In the case of `CCOC(=O)c1ccccc1OCc1cc(/C=N/n2cncn2)ccc1OC`, the activity, negative = inhibition is -6.04% (inactive).

For the compound `C=CCNc1nc(-c2ccc(O)c(C(N)=O)c2)cs1`, the activity, negative = inhibition was -12.3% (inactive).

Turning to `COC(=O)c1n[nH]c2ccccc12`, the activity, negative = inhibition is -6.08% (inactive).

As to `O=C(Oc1ccccc1N1C(=O)CCC1=O)c1ccco1`, the activity, negative = inhibition is 1.19% (inactive).

For `CCN(CC)C(=O)COn1c(SCC(=O)N(CC)CC)nc2ccccc2c1=O`, the activity, negative = inhibition is 9.4% (inactive).

For `CCCCOc1ccc(C(=O)Nn2cnnc2)cc1`, the activity, negative = inhibition was 8.41% (inactive).

Take `O=c1cc(NCc2ccccc2)nc2n1CCCS2`: the activity, negative = inhibition was -19.7% (inactive).

Regarding `C[N+](C)(C)CCOP(=O)([O-])OC[C@H](O)CO`, the activity, negative = inhibition was -1.98% (inactive).

Take `CCn1nc(NC(=O)c2cccnc2)c2cc3ccccc3nc21`: the activity, negative = inhibition is -4.62% (inactive).

Regarding `CC1(C)Cc2c(sc3nc4n(c(=O)c23)CCC4)CO1`, the activity, negative = inhibition was -2.43% (inactive).

`Cn1c(=O)c2c3c(sc2n2c(SCC(=O)c4ccccc4)nnc12)COC(C)(C)C3`: the activity, negative = inhibition is 4.51% (inactive).

For `CC(=O)NC(=O)Nc1sc(=S)n(C)c1C`, the activity, negative = inhibition is 1.93% (inactive).

Consider `COc1ccc2cnn(-c3ccccc3C)c(=O)c2c1OC`, for which the activity, negative = inhibition is 24.1% (inactive).

`CCN(CC)CCN1C(=O)c2ccccc2NC1c1cc(OC)c(OC)c(OC)c1` (stereo not given): the activity, negative = inhibition was 10.5% (inactive).

With `C=CCc1c(C)nc(SCCC)[nH]c1=O`, the activity, negative = inhibition was -7.18% (inactive).

As for `CSc1nnc(N(CCC#N)CCC#N)s1`, the activity, negative = inhibition is 2.15% (inactive).

For `Cn1c(=O)n(CCc2ccccc2)c(=O)c2c1ncn2Cc1ccccc1`, the activity, negative = inhibition was -18.1% (inactive).

For the compound `CCOc1cccc(NC(=O)C2CC(=O)NC(=Nc3ccccc3)S2)c1` (stereo not given), the activity, negative = inhibition was -16.5% (inactive).

On to `N#Cc1c(-c2ccco2)cc(C2CC2)nc1N`, for which the activity, negative = inhibition was -18.4% (inactive).

As for `O=C1c2ccccc2C(=O)N1c1ncccn1`, the activity, negative = inhibition is 9.87% (inactive).

On to `Cc1cc(=O)oc2ccc(OCC(=O)N3CCc4ccccc43)cc12`, for which the activity, negative = inhibition was 11.2% (inactive).

`OC1CN=C2Sc3ccccc3N2C1` (stereo not given): the activity, negative = inhibition was -3.59% (inactive).

Regarding `c1cc2c(cc1C1=Nn3c(nnc3C3CCCCC3)SC1)OCO2`, the activity, negative = inhibition is -7.03% (inactive).

For `CCCOc1ccc(/C(O)=C2/C(=O)C(=O)N(CCN(C)C)C2c2ccncc2)cc1` (stereo not given), the activity, negative = inhibition is 5.47% (inactive).

As to `Nc1ccc2c3c(cccc13)CC2`, the activity, negative = inhibition was 7.79% (inactive).

With `O=C(c1ccccc1)n1c(=S)nc2ccccn21`, the activity, negative = inhibition was -3.1% (inactive).

As to `CSc1nncc(=O)[nH]1`, the activity, negative = inhibition is -3.78% (inactive).

As to `CCN1CCc2c(C#N)c(N3CCOCC3)nc(NCCO)c2C1`, the activity, negative = inhibition is 11.3% (inactive).

For the compound `CCCCCSc1nc(O)cc(=O)[nH]1`, the activity, negative = inhibition is -6.56% (inactive).

`CCCOc1cccc(-c2nnc(N)s2)c1`: the activity, negative = inhibition was -2.76% (inactive).

In the case of `CC1=C(c2ccc(Cl)cc2)[N+](=O)C(C)(C)N1[O-]`, the activity, negative = inhibition is -0.945% (inactive).

Consider `CN=c1sc2ccccc2n1CC(O)COc1ccccc1` (stereo not given), for which the activity, negative = inhibition was -0.403% (inactive).

As to `COc1cc(C(=O)Nc2ccc(O)cc2C(=O)O)ccc1OC(C)=O`, the activity, negative = inhibition is 6.09% (inactive).

Consider `c1nc(NC2CCCCC2)c2[nH]cnc2n1`, for which the activity, negative = inhibition is -29.4% (inactive).

In the case of `CCN(CC)CCN1C(=O)C(=O)/C(=C(/O)c2c(C)[nH]c(C(=O)OC)c2C)C1c1ccc(OC)cc1` (stereo not given), the activity, negative = inhibition was 9.4% (inactive).

Turning to `OCCCc1nc2ccccc2n1CCc1ccccc1`, the activity, negative = inhibition is -0.378% (inactive).

In the case of `CN(C)CC(O)COc1cccc(OCC(O)CN(C)C)c1` (stereo not given), the activity, negative = inhibition is 3.74% (inactive).

On to `CCC(=O)Nc1ccc(-c2nnc(SCC(=O)NCC3CCCO3)n2C)cc1` (stereo not given), for which the activity, negative = inhibition is 1.52% (inactive).

As for `C(=N\n1cnnc1)/c1cccnc1`, the activity, negative = inhibition is 12.5% (inactive).

For the compound `CC1CCc2cc(F)cc3c(O)c(C(=O)Nc4cnccn4)c(=O)n1c23` (stereo not given), the activity, negative = inhibition was 11.1% (inactive).

A further test addresses Glucocorticoid receptor (Homo sapiens) (UniProt P04150). Nature of the test: GR-GFP Redistribution (AID 450;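 active = compounds whose dose series gives a full or clear partial fitted curve of increased nuclear translocation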; also: potency is read from the fitted curve at half-maximal effect). The conditions noted are these: U2OS GR-GFP nuclear translocation, laser cytometry, 2 h; series mostly up to 20.6 µM.
Regarding `CCOC(=O)c1ccccc1OCc1cc(/C=N/n2cncn2)ccc1OC`, the Potency is > 20.6 µM (inactive).

Consider `C=CCNc1nc(-c2ccc(O)c(C(N)=O)c2)cs1`, for which the Potency is > 20.6 µM (inactive).

`COC(=O)c1n[nH]c2ccccc12`: the Potency was > 20.6 µM (inactive).

Take `O=C(Oc1ccccc1N1C(=O)CCC1=O)c1ccco1`: the Potency is > 20.6 µM (inactive).

Regarding `CCN(CC)C(=O)COn1c(SCC(=O)N(CC)CC)nc2ccccc2c1=O`, the Potency was > 20.6 µM (inactive).

As to `CCCCOc1ccc(C(=O)Nn2cnnc2)cc1`, the Potency is > 20.6 µM (inactive).

With `O=c1cc(NCc2ccccc2)nc2n1CCCS2`, the Potency was > 20.6 µM (inactive).

As to `C[N+](C)(C)CCOP(=O)([O-])OC[C@H](O)CO`, the Potency was > 20.6 µM (inactive).

With `CCn1nc(NC(=O)c2cccnc2)c2cc3ccccc3nc21`, the Potency is > 20.6 µM (inactive).

Take `CC1(C)Cc2c(sc3nc4n(c(=O)c23)CCC4)CO1`: the Potency is > 20.6 µM (inactive).

`Cn1c(=O)c2c3c(sc2n2c(SCC(=O)c4ccccc4)nnc12)COC(C)(C)C3`: the Potency is > 20.6 µM (inactive).

Turning to `CC(=O)NC(=O)Nc1sc(=S)n(C)c1C`, the Potency is > 20.6 µM (inactive).

For the compound `COc1ccc2cnn(-c3ccccc3C)c(=O)c2c1OC`, the Potency is > 20.6 µM (inactive).

As for `CCN(CC)CCN1C(=O)c2ccccc2NC1c1cc(OC)c(OC)c(OC)c1` (stereo not given), the Potency is > 20.6 µM (inactive).

Take `C=CCc1c(C)nc(SCCC)[nH]c1=O`: the Potency was > 20.6 µM (inactive).

Consider `CSc1nnc(N(CCC#N)CCC#N)s1`, for which the Potency was > 20.6 µM (inactive).

On to `Cn1c(=O)n(CCc2ccccc2)c(=O)c2c1ncn2Cc1ccccc1`, for which the Potency was > 20.6 µM (inactive).

As for `CCOc1cccc(NC(=O)C2CC(=O)NC(=Nc3ccccc3)S2)c1` (stereo not given), the Potency is > 20.6 µM (inactive).

As to `N#Cc1c(-c2ccco2)cc(C2CC2)nc1N`, the Potency is > 20.6 µM (inactive).

For the compound `O=C1c2ccccc2C(=O)N1c1ncccn1`, the Potency is > 20.6 µM (inactive).

With `Cc1cc(=O)oc2ccc(OCC(=O)N3CCc4ccccc43)cc12`, the Potency was > 20.6 µM (inactive).

`OC1CN=C2Sc3ccccc3N2C1` (stereo not given): the Potency was > 20.6 µM (inactive).

With `c1cc2c(cc1C1=Nn3c(nnc3C3CCCCC3)SC1)OCO2`, the Potency is > 20.6 µM (inactive).

Consider `CCCOc1ccc(/C(O)=C2/C(=O)C(=O)N(CCN(C)C)C2c2ccncc2)cc1` (stereo not given), for which the Potency was > 20.6 µM (inactive).

As to `Nc1ccc2c3c(cccc13)CC2`, the Potency was 3.98 µM (active).

In the case of `O=C(c1ccccc1)n1c(=S)nc2ccccn21`, the Potency was > 20.6 µM (inactive).

On to `CSc1nncc(=O)[nH]1`, for which the Potency was > 20.6 µM (inactive).

For the compound `CCN1CCc2c(C#N)c(N3CCOCC3)nc(NCCO)c2C1`, the Potency is > 20.6 µM (inactive).

With `CCCCCSc1nc(O)cc(=O)[nH]1`, the Potency was > 20.6 µM (inactive).

For `CCCOc1cccc(-c2nnc(N)s2)c1`, the Potency is > 20.6 µM (inactive).

In the case of `CC1=C(c2ccc(Cl)cc2)[N+](=O)C(C)(C)N1[O-]`, the Potency is > 20.6 µM (inactive).

With `CN=c1sc2ccccc2n1CC(O)COc1ccccc1` (stereo not given), the Potency is > 20.6 µM (inactive).

For `COc1cc(C(=O)Nc2ccc(O)cc2C(=O)O)ccc1OC(C)=O`, the Potency is > 20.6 µM (inactive).

`c1nc(NC2CCCCC2)c2[nH]cnc2n1`: the Potency is > 20.6 µM (inactive).

With `CCN(CC)CCN1C(=O)C(=O)/C(=C(/O)c2c(C)[nH]c(C(=O)OC)c2C)C1c1ccc(OC)cc1` (stereo not given), the Potency is > 20.6 µM (inactive).

Turning to `OCCCc1nc2ccccc2n1CCc1ccccc1`, the Potency was > 20.6 µM (inactive).

In the case of `CN(C)CC(O)COc1cccc(OCC(O)CN(C)C)c1` (stereo not given), the Potency is > 20.6 µM (inactive).

Consider `CCC(=O)Nc1ccc(-c2nnc(SCC(=O)NCC3CCCO3)n2C)cc1` (stereo not given), for which the Potency was > 20.6 µM (inactive).

Regarding `C(=N\n1cnnc1)/c1cccnc1`, the Potency is > 20.6 µM (inactive).

On to `CC1CCc2cc(F)cc3c(O)c(C(=O)Nc4cnccn4)c(=O)n1c23` (stereo not given), for which the Potency was > 20.6 µM (inactive).
